The text below walks through data of PubChem BioAssay AID1626 (SRMLSC, 2009).

In all, about 220,000 compounds went through this assay and about 2,000 (0.91%) were called active. Not shown: some 2% with an inconclusive outcome. Only a sample is shown. Results with a measured potency or affinity are listed apart. A number with no mark means an inactive call. Rule as the data show it: inconclusive = inhibition above about 80% without an active follow-up result; inactive = below that; test concentration not stated here.

The nature of this experiment: M. tuberculosis H37Rv growth inhibitors, H37Rv strain (AID 1626).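 Also: bacteria incubated seven days before Alamar blue readout; 0% = bacteria only wells and 100% = bacteria with antibiotic wells.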 The note with it: hits give high values, concentration not given here.
A word on the inhibition: it is the change of the read-out against control, counted positive when it falls. With `Cc1ccc(-c2csc3nc(-c4ccncc4)[nH]c(=O)c23)cc1`, the inhibition was 3.27%. With `Cc1cccc(N2CCN(C(=O)Cn3cccc3)CC2)c1C` the figure was 3.88%; with `Cc1ccc(/C=N/N2CCN(Cc3ccccc3)CC2)s1`, -23%; with `COc1ccc(C2=NOC(C)(c3nnc(-c4ccc(F)cc4)o3)C2)cc1` (stereo not given), -6.66%. With `Cc1ccc(CC2CC(=O)N(c3ncccn3)C2=O)cc1` (stereo not given) the figure was -1.69%. With `Cc1cccc(CC2CC(=O)N(c3ncccn3)C2=O)c1` (stereo not given) the figure was -7.53%; with `N#CCC(=O)Nc1ncc(Cc2ccccc2Cl)s1`, 5.63%; with `Cc1ccc(Cc2cnc(N3C(=N)SC(c4ccccc4)C3=O)s2)cc1` (stereo not given), 1.22%. With `CNc1ncc(Cc2ccccc2)s1`, the inhibition was 14.7%. The same measure for `Cc1ccc(CC2C(=O)N(c3ncccn3)C(=O)C2C)cc1` (stereo not given): -0.53%; for `Cc1cccc(Cc2cnc(NC(=O)c3ccc(C)o3)s2)c1`: 21.9%; for `O=C(CSc1nnnn1-c1ccccc1)Nc1ncc(Cc2ccccc2Cl)s1`: 0.66%. The same measure for `CCCn1c(=S)[nH]c2cc(C(=O)N3CCc4ccccc4C3)ccc2c1=O`: -2.54%; for `CC(C)(C)OC(=O)N1CC(O)CC1C(=O)OCC(=O)c1ccccc1` (stereo not given): -11.3%; for `CC(O)CNC(=O)Cc1cc(=O)[nH]c(=O)[nH]1` (stereo not given): -2.41%. With `Cc1ccc2cc(CCNC(=O)C(C)(C)C)c(=O)[nH]c2c1` the figure was 4.44%.

`Cc1nn(C)cc1CN1CCC(CO)(CCOc2ccccc2)CC1`: the inhibition is -0.32%. The same measure for `Cc1ccc(CNC(=O)C2CNc3cc(C)ccc3O2)cc1` (stereo not given): 11.1%; for `CC(C)CN(CCCNC(=O)CN1C(=O)COc2ccc(S(=O)(=O)N3CCCC3)cc21)CC(C)C`: -2.35%; for `CNC(=O)/C(C#N)=C\c1ccc(CNS(=O)(=O)c2ccccc2)o1`: -2.69%.

With `COc1ccc(N2CCc3c(C)nc(SC)nc32)cc1`, the inhibition was 11%. As to `CSc1nc(C)c2c(n1)N(c1ccc(F)cc1)CC2`, the inhibition was 5.51%. With `CC(C)(C)OC(=O)NCCc1nnc(SCc2cccc(Cl)c2)o1` the figure was 13.5%; with `Cc1nc2nc[nH]n2c(=O)c1C/C=C/c1ccccc1`, -3.13%; with `Cc1nc2nc(N)nn2c(C)c1C/C=C/c1ccccc1`, -9.36%. With `Cc1ccnc(NC(=O)CCC(=O)N(CC(=O)NCc2ccccc2)Cc2cccs2)c1` the figure was 6.51%. The same measure for `Cc1cc2nccc(-c3ccncc3)n2n1`: 2.36%; for `N#CCC1c2ccccc2CCN1C(=O)Nc1cccc(C(F)(F)F)c1` (stereo not given): -1.17%; for `N#CCC1c2ccccc2CCN1C(=O)Nc1ccc(Cl)cc1` (stereo not given): -4.15%. As to `C=CCN=C1SCC(=O)N1S(=O)(=O)c1ccccc1`, the inhibition was 6.81%. For `Cc1ccn2c(CNC(C)CCn3cccn3)c(C(=O)N3CCCCCC3)nc2c1` (stereo not given), the inhibition is -0.19%. In the case of `Cc1nc(N2CCOCC2)c2oc3ccccc3c2n1`, the inhibition was -2.79%.

As for `Cc1nc(N2CCC(C)CC2)c2oc3ccccc3c2n1`, the inhibition is 10%. Turning to `COc1ccccc1N1CCN(c2ncnc3c2oc2ccccc23)CC1`, the inhibition is -5.65%.

Turning to `Cc1nc(N2CCN(Cc3nc4ccccc4[nH]3)CC2)c2oc3ccccc3c2n1`, the inhibition was -2.88%. For `CN(CC(=O)Nc1ccccn1)S(=O)(=O)c1ccc(Cl)cc1`, the inhibition was -2.26%. With `CN(C)/C=C1\N=C(c2ccccc2)OC1=O` the figure was 8.41%; with `CC(=O)Oc1ccc2c(=O)c(Oc3ccccc3)c(C)oc2c1OC(C)=O`, -17.4%.

In the case of `COc1ccc(-c2[nH]ncc2CNC(C)Cc2cccc(C)n2)cc1F` (stereo not given), the inhibition is 0.91%. With `CCOc1ccc(CCN2C(=O)C(=O)N([C@H](CCCN(C)Cc3ccccc3)CNCc3ccccc3)C[C@@H]2C(C)C)cc1` the figure was -12.7%. The same measure for `Cc1ccc(CCN2CC(C(=O)NCCCN(C)Cc3ccccc3)CC2=O)cc1` (stereo not given): 2.65%; for `O=C1NC[C@H](c2ccccc2)N(CCc2cccc(F)c2)C1=O`: -4.05%; for `COc1ccc(CNC(=O)[C@@H]2CC=C[C@@H]3CCN(Cc4ccc(Cl)c(Cl)c4)C(=O)[C@@H]32)cc1`: 6.56%.

As for `Cc1cc(C)nc(NS(=O)(=O)c2ccc(NC(=O)c3ccco3)cc2)n1`, the inhibition was 3.55%.

Regarding `O=C(Nc1ccc(Cl)cc1)OCc1cn(-c2ccc(Cl)cc2)nn1`, the inhibition was -0.6%. For `O=C(CCN1CCCCC1)N/N=C/c1c[nH]c2ccccc12`, the inhibition was -4.97%.

As for `Cc1ccc(C)c(N(C(=O)CS(=O)CC(=O)Nc2ccc3c(c2)OCO3)C(C)C(=O)NC2CCCC2)c1` (stereo not given), the inhibition is -13.4%. Take `CC1(C)CC(=O)C(C=Nc2ccc(O)cc2)=C(O)C1`: the inhibition was 1.61%. In the case of `CC1(C)CC(=O)C(C=Nc2ccc(N)cc2)=C(O)C1`, the inhibition was 0.045%. The same measure for `COCCNC(=O)CSc1c2c(nc3ccc(Cl)cc13)CCCC2`: 0.54%. The same measure for `O=C(O)c1c2c(nc3ccc(Cl)cc13)CCC2`: -3.42%. `Oc1ccc(-n2cnnn2)cc1`: the inhibition was -8.59%.

On to `CCc1nccn1-c1cc(C(C)(C)C)nc2c(-c3ccc(Cl)cc3)cnn12`, for which the inhibition is 3.22%. The same measure for `CC(=O)Nc1ccc(Nc2cc(C)nc3c(-c4ccccc4)cnn23)cc1`: 72.8%; for `Cc1cc(-c2ccccc2)n2ncc(-c3ccccc3)c2n1`: 7.91%; for `Cc1cc(NCCN2CCOCC2)n2ncc(-c3ccccc3)c2n1`: 8.29%. With `Cc1nccn1-c1cc(C(C)(C)C)nc2c(-c3ccccc3)cnn12` the figure was 2.7%; with `Cc1cc(N)n2ncc(-c3ccccc3)c2n1`, 8.61%; with `O=C(COc1ccccc1)N1c2ccccc2Sc2ccccc21`, -4.38%. Take `O=C(O)c1ccccc1SCC(=O)N1CCOCC1`: the inhibition was 7.09%. The same measure for `CCOc1cccc2sc(Cl)nc12`: -8.06%; for `CN=C(SCc1cc2c(cc1Cl)OCO2)c1c(O)n(C)c(=O)n(C)c1=O`: -0.46%. With `CN=C(SCc1ccccc1)c1c(O)n(C)c(=O)n(C)c1=O` the figure was -0.87%; with `C=CCN=C(SCC(=O)c1ccc(Cl)cc1)c1c(O)n(C)c(=O)n(C)c1=O`, 1.31%; with `CSC(=Nc1ccccc1)c1c(O)n(C)c(=O)n(C)c1=O`, -1.82%.
